{"source": "PubChem BioAssay AID1259349", "about": "(Broad Institute, 2017)", "note": "Screen size: about 17,000 compounds; about 1,100 (6.5%) were called active. Only a selection was taken, and actives are over-represented in it overall. Values without a mark were called inactive.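 Rule for the calls: active = z-score of -3 or lower, meaning strong loss of probe binding signal; inactive = the rest.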", "data": [{"target": "Insulin-degrading enzyme (Homo sapiens) (UniProt P14735)", "sequence (P14735 42-1019 limits assumed)": "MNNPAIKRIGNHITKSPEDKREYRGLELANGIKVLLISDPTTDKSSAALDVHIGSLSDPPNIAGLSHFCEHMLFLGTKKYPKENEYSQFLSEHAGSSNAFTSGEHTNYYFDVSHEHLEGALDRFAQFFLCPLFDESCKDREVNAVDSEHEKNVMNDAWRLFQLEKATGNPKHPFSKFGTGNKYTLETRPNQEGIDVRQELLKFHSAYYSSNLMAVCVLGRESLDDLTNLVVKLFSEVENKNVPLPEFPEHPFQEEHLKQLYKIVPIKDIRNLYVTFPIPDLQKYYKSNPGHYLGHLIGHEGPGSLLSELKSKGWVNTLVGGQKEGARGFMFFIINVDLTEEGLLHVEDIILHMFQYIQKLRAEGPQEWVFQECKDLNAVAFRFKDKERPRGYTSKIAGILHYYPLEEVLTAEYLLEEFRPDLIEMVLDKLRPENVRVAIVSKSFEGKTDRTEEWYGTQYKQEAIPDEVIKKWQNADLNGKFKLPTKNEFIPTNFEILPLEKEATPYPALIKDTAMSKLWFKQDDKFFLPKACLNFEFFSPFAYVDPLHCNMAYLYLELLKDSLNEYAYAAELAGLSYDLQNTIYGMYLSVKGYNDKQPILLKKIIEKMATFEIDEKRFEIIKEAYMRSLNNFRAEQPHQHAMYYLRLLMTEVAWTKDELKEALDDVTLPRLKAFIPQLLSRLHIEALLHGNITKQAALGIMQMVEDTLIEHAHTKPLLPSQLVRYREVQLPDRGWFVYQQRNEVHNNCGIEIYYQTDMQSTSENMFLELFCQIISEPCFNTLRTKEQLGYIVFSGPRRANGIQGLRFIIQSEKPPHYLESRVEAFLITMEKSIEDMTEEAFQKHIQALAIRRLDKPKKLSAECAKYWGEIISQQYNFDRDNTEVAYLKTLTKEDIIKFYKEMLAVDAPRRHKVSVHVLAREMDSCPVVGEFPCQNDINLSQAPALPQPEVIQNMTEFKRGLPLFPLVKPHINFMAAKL", "assay": "exo-site inhibitors of human IDE, primary screen, biochemical, fluorescence anisotropy, probe displacement (AID 1259349);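 note: His-tagged human IDE residues 42-1019 made in E. coli with 30 nM FL-6b probe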", "details": "purified IDE, FL-6b probe fluorescence polarization; at 20 µM; hits give low values", "values": [{"compound": "O=C(c1ccccc1F)N1CC(=O)N2[C@H](CO)[C@@H](c3ccc(-c4cccnc4)cc3)[C@H]2C1", "z-score": -0.211}, {"compound": "CC(C)CC#Cc1ccc([C@H]2[C@H]3CN(C(=O)CN4CCOCC4)CC(=O)N3[C@H]2CO)cc1", "z-score": 4.32}, {"compound": "CO[C@H](CN(C)C(=O)c1cnccn1)[C@@H](C)CN([C@@H](C)CO)S(=O)(=O)c1ccccc1", "z-score": 1.89}, {"compound": "CC(C)NC(=O)N1CCCCN2[C@@H](CO)[C@@H](c3ccc(C#Cc4ccccc4)cc3)[C@@H]2C1", "z-score": "-8.05 (active)"}, {"compound": "CNC[C@H]1OCCCC[C@@H](C)Oc2ccc(NS(=O)(=O)c3ccc(F)cc3)cc2C(=O)N([C@H](C)CO)C[C@H]1C", "z-score": 0.482}, {"compound": "C[C@@H]1CN([C@H](C)CO)C(=O)Cc2cc(N(C)C)ccc2O[C@H]1CN(C)C(=O)NC1CCCCC1", "z-score": -0.478}, {"compound": "COc1ccccc1-c1ccc([C@@H]2[C@@H](CO)N3CCCCN(C(=O)c4ccncc4)C[C@@H]23)cc1", "z-score": "-4.74 (active)"}, {"compound": "COc1ccccc1-c1ccc2c(c1)O[C@@H](CN(C)CC1CCOCC1)[C@H](C)CN([C@@H](C)CO)S2(=O)=O", "z-score": -0.56}, {"compound": "CCCC#Cc1ccc([C@@H]2[C@H](CO)N3CCCCN(S(=O)(=O)c4ccccc4F)C[C@@H]23)cc1", "z-score": "-4.86 (active)"}, {"compound": "COc1ccccc1C#Cc1ccc([C@@H]2[C@@H](CO)N3CCCCN(S(C)(=O)=O)C[C@@H]23)cc1", "z-score": "-10.2 (active)"}, {"compound": "N#C[C@@H]1N[C@@H](CO)[C@@H]1c1ccc(C#Cc2ccccc2F)cc1", "z-score": "-3.8 (active)"}, {"compound": "C[C@@H]1COCc2cn(nn2)CC[C@H](C)C(=O)N1", "z-score": 0.508}, {"compound": "CC(=O)N(C)C[C@@H]1[C@@H](c2ccc(-c3ccccc3F)cc2)[C@@H](CO)N1C(C)=O", "z-score": 2.54}, {"compound": "O=C1CCCCn2nncc2COC[C@@H](Cc2ccccc2)N1", "z-score": 0.104}, {"compound": "N#C[C@H]1[C@@H](c2ccccc2-c2ccccc2F)[C@@H](CO)N1C(=O)C1CCC1", "z-score": -0.535}, {"compound": "CCCC#Cc1ccc([C@H]2[C@@H](CO)N3C(=O)CN(C(=O)c4ccncc4)C[C@H]23)cc1", "z-score": 0.281}, {"compound": "Cn1cnc(S(=O)(=O)N2CCCCN3[C@H](CO)[C@@H](c4ccc(-c5ccc(F)cc5)cc4)[C@@H]3C2)c1", "z-score": 3.91}, {"compound": "COc1ccccc1NC(=O)N1CC(=O)N2[C@H](C1)[C@H](c1ccc(C#Cc3ccccc3)cc1)[C@@H]2CO", "z-score": "-3.53 (active)"}, {"compound": "CCCNC(=O)C[C@@H]1CC[C@H]2[C@@H](COC[C@H](O)CN2C(=O)Nc2ccc(Cl)c(Cl)c2)O1", "z-score": -0.531}, {"compound": "N#C[C@H]1[C@@H](c2ccc(-c3ccccc3F)cc2)[C@H](CO)N1C(=O)c1ccccn1", "z-score": "-3.67 (active)"}, {"compound": "COc1ccc2c3c([nH]c2c1)[C@@H](CO)N(Cc1cc(F)ccc1F)CC31CN(C(=O)C2CCC2)C1", "z-score": -1.31}, {"compound": "O=C(c1ccccc1)N1CC(=O)N2[C@@H](CO)[C@H](c3ccc(C#CCC4CCCC4)cc3)[C@@H]2C1", "z-score": 0.717}, {"compound": "OC[C@H]1[C@H](c2ccc(-c3cccnc3)cc2)[C@H]2CN(Cc3ccccn3)CCCCN21", "z-score": "-3.14 (active)"}, {"compound": "N#Cc1cccc(-c2ccc(C3[C@H]4CNC[C@@H]3N4Cc3cncnc3)cc2)c1", "note": "(some centres not stated)", "z-score": 1.3}, {"compound": "N#C[C@@H]1[C@@H](c2ccc(-c3ccccc3F)cc2)[C@@H](CO)N1C(=O)c1ccccn1", "z-score": "-6.83 (active)"}, {"compound": "COc1ccccc1-c1ccc([C@@H]2[C@@H](CO)N3CCCCN(S(=O)(=O)c4cn(C)cn4)C[C@H]23)cc1", "z-score": -2.23}, {"compound": "COc1cccc(C(=O)Nc2ccc3c(c2)C(=O)N(C)[C@H]2CC[C@@H](CC(=O)N[C@H](C)c4ccccc4)O[C@H]2CO3)c1", "z-score": "-4.24 (active)"}, {"compound": "C[C@@H]1CN([C@@H](C)CO)C(=O)c2cc(-c3ccc(C#N)cc3)cnc2O[C@@H]1CN(C)Cc1cccnc1", "z-score": 0.499}, {"compound": "O=C(c1ccncc1)N1CCCCN2[C@H](CO)[C@H](c3ccc(-c4ccccc4)cc3)[C@H]2C1", "z-score": "-4.53 (active)"}, {"compound": "COc1ccc(C#Cc2ccc([C@@H]3[C@@H](CO)N4C(=O)CN(C(=O)c5ccc(F)cc5)C[C@@H]34)cc2)cc1", "z-score": 0.452}, {"compound": "COc1ccc(NC(=O)N2CC(=O)N3[C@H](CO)[C@@H](c4ccc(C#CCC5CCCC5)cc4)[C@H]3C2)cc1", "z-score": 2.81}, {"compound": "O=C(Cc1ccccn1)N1CC(=O)N2[C@H](CO)[C@H](c3ccc(C#CCC4CCCC4)cc3)[C@@H]2C1", "z-score": 0.616}, {"compound": "O=C(c1ccc(F)cc1)N1CCCCN2[C@@H](CO)[C@H](c3ccc(-c4ccccc4)cc3)[C@@H]2C1", "z-score": -0.452}, {"compound": "N#Cc1cccc(-c2ccc3c(c2)[C@H]2[C@H](CCN2Cc2ccc4c(c2)OCO4)[C@@H](CO)N3)c1", "z-score": 1.22}, {"compound": "COCC(=O)N1CCCCN2[C@H](CO)[C@H](c3ccc(-c4ccc(OC)cc4)cc3)[C@H]2C1", "z-score": -1.33}, {"compound": "CN(C)C(=O)c1ccc(-c2ccc([C@@H]3[C@H](C#N)N(C(=O)C4CC4)[C@H]3CO)cc2)cc1", "z-score": -0.273}, {"compound": "OC[C@@H]1[C@H](c2ccc(C#Cc3ccccc3)cc2)[C@@H]2CN(Cc3cncnc3)CCCCN12", "z-score": "-3.14 (active)"}, {"compound": "Cc1ccccc1-c1ccc([C@H]2[C@H](CO)N3C(=O)CN(C(=O)c4cccnc4)C[C@@H]23)cc1", "z-score": "-12.4 (active)"}, {"compound": "O=S(=O)(c1ccccc1)N1C[C@@H]2[C@H](c3ccccc31)[C@H](CO)N2Cc1ccccn1", "z-score": 2.16}, {"compound": "C[C@H](NC(=O)C[C@H]1CC[C@H]2[C@@H](COC[C@H](O)CN2C(=O)Nc2cccc(Cl)c2)O1)c1ccccc1", "z-score": 1.23}, {"compound": "CCCNC(=O)N1CC2(CN(C(=O)c3cnccn3)C2)c2c([nH]c3cc(OC)ccc23)[C@@H]1CO", "z-score": -1.28}, {"compound": "O=C(c1cnccn1)N1CC(=O)N2[C@H](C1)[C@@H](c1ccc(C3=CCCCC3)cc1)[C@@H]2CO", "z-score": 0.336}, {"compound": "COc1ccccc1NC(=O)N1CC(=O)N2[C@H](CO)[C@H](c3ccc(C#Cc4ccccc4)cc3)[C@H]2C1", "z-score": -2.66}, {"compound": "OC[C@@H]1[C@@H](c2ccc(C#CC3(O)CCCC3)cc2)[C@@H]2CN(Cc3cncnc3)CCCCN12", "z-score": 0.144}, {"compound": "CC(=O)N1CC2(C1)[C@H](c1ccccc1)[C@@H](CO)N2C(=O)Cc1ccccc1", "z-score": -0.887}, {"compound": "O=C(Cc1cccnc1)N1CC(=O)N2[C@H](CO)[C@@H](c3ccc(/C=C/c4ccccc4)cc3)[C@H]2C1", "z-score": -1.1}, {"compound": "COc1cccc(S(=O)(=O)Nc2ccc3c(c2)[C@@H]2C[C@H](CC(=O)NC4CCCCC4)O[C@H](CO)[C@@H]2O3)c1", "z-score": 0.0301}, {"compound": "N#C[C@@H]1[C@H](c2ccc(C#Cc3ccccc3F)cc2)[C@H](CO)N1C(=O)C1CCCCC1", "z-score": -0.57}, {"compound": "C[C@@H]1CCCCO[C@H](CN(C)S(=O)(=O)c2cn(C)cn2)[C@H](C)CN([C@H](C)CO)C(=O)c2cc(N(C)C)ccc2O1", "z-score": -0.253}, {"compound": "COc1ccc2c3c(n(C)c2c1)[C@@H](CO)N(CC1CC1)CC31CCN(C(=O)c2cccc(F)c2)CC1", "z-score": 0.882}, {"compound": "O=C(c1ccc(F)cc1)N1CCCCN2[C@H](C1)[C@@H](c1ccc(C#CC3(O)CCCC3)cc1)[C@@H]2CO", "z-score": "-3.65 (active)"}, {"compound": "COc1cccc(C#Cc2ccc([C@@H]3[C@H]4CN(C(=O)Cc5ccccc5)CC(=O)N4[C@H]3CO)cc2)c1", "z-score": -0.17}, {"compound": "C[C@@H]1CC(=O)N[C@H](c2ccccc2)C/C=C\\C[C@H](c2ccccc2)NC1=O", "z-score": 1.16}, {"compound": "COCC(=O)N1CC2(C1)CN(Cc1ccccc1F)[C@@H](CO)c1[nH]c3cc(OC)ccc3c12", "z-score": -1.64}, {"compound": "COc1cccc(-c2ccc([C@@H]3[C@H]4CN(C(=O)c5cccnc5)CC(=O)N4[C@H]3CO)cc2)c1", "z-score": "-6.37 (active)"}, {"compound": "O=C(C1CCCCC1)N1CC(=O)N2[C@H](CO)[C@H](c3ccc(Br)cc3)[C@H]2C1", "z-score": 2.21}, {"compound": "COc1ccc(-c2ccc([C@@H]3[C@@H](C#N)N(C(=O)C4CCC4)[C@@H]3CO)cc2)cc1", "z-score": 4.33}, {"compound": "COCC(=O)N1CC(=O)N2[C@H](C1)[C@@H](c1ccc(C#Cc3cccc(OC)c3)cc1)[C@@H]2CO", "z-score": "-5.09 (active)"}, {"compound": "C[C@@H]1CN([C@H](C)CO)C(=O)c2c(c3ccccc3n2C)-c2ccccc2CO[C@H]1CN(C)C(=O)[C@@H](Cc1ccccc1)N(C)C", "z-score": -1.45}, {"compound": "COc1ccc(S(=O)(=O)N2CCCCN3[C@@H](CO)[C@@H](c4ccc(C#CCC(C)C)cc4)[C@@H]3C2)cc1", "z-score": 4}, {"compound": "CN1C(=O)c2cc(NC(=O)Nc3ccccc3Cl)ccc2OC[C@H]2O[C@H](CC(=O)NCCCN3CCOCC3)CC[C@H]21", "z-score": -1.04}, {"compound": "CCC(=O)N1[C@@H](CO)[C@@H]2c3ccccc3N(C(=O)c3cnccn3)C[C@@H]21", "z-score": 1.18}, {"compound": "COc1cccc(S(=O)(=O)Nc2ccc3c(c2)[C@@H]2C[C@@H](CC(=O)NC4CCCCC4)O[C@H](CO)[C@@H]2O3)c1", "z-score": -0.362}, {"compound": "CC(C)C#Cc1ccc([C@H]2[C@H](CO)N3CCCCN(C(=O)c4ccc(F)cc4)C[C@@H]23)cc1", "z-score": 1.11}, {"compound": "O=C(CN1CCOCC1)N1CCCCN2[C@H](CO)[C@H](c3ccc(-c4ccccc4)cc3)[C@@H]2C1", "z-score": -0.341}, {"compound": "O=C(C1CCCC1)N1[C@@H](CO)[C@@H](c2ccccc2)C12CN(Cc1ccc(F)cc1)C2", "z-score": 1.26}, {"compound": "CCCC#Cc1ccc([C@H]2[C@H]3CN(C(=O)c4cccnc4)CC(=O)N3[C@H]2CO)cc1", "z-score": 0.452}]}]}
